In all, about 39,000 compounds went through this assay and about 500 (1.3%) were called active. This is one part of a sample in which actives are shown more often than they occur.

In this experiment the test system is S. aureus RN4220. As to the kind of experiment: growth inhibition call (relative growth <= 0.2). Conditions: 50 µM.
For `COCC1=C(C(=O)OC(C)OC(=O)OC(C)C)N2C(=O)C(NC(=O)C(=NOC)c3csc(N)n3)C2SC1` (stereo not given), the growth inhibition call is “inactive”.

In the case of `O=C1OCCN/C1=C/C(=O)c1ccccc1`, the growth inhibition call was “inactive”.

`CO[C@@H]1CN(C)C(=O)c2ccc(NC(=O)C3CC3)cc2OC[C@H](C)N(C(=O)Cc2ccccn2)C[C@H]1C`: the growth inhibition call was “inactive”.

`CCN(CC)CCS(=O)(=O)[C@@H]1CCN2C(=O)c3coc(n3)CC(=O)C[C@H](O)/C=C(C)/C=C\CNC(=O)/C=C/[C@@H](C)[C@H](C(C)C)OC(=O)[C@@H]12`: the growth inhibition call was “active”.

For the molecule `Cc1noc(C)c1S(=O)(=O)N(C)C[C@@H]1OCCCC[C@H](C)Oc2ccc(NC(=O)Nc3cccc4ccccc34)cc2C(=O)N([C@H](C)CO)C[C@H]1C`, the growth inhibition call was “inactive”.

Turning to `O=C(CN1CCOCC1)N[C@H]1CC[C@@H](CCNC(=O)C2CCCCC2)O[C@H]1CO`, the growth inhibition call is “inactive”.

Consider `C[C@@H]1CN([C@@H](C)CO)C(=O)c2cc(NS(=O)(=O)c3ccccc3)ccc2O[C@@H](C)CCCCO[C@H]1CN(C)S(=O)(=O)c1cn(C)cn1`, for which the growth inhibition call was “inactive”.

On to `C[C@@H]1CN([C@@H](C)CO)C(=O)Cc2cc(NC(=O)Cn3cnnn3)ccc2O[C@H]1CN(C)S(=O)(=O)c1cccs1`, for which the growth inhibition call is “inactive”.

Take `COc1ccccc1C#Cc1cnc2c(c1)C(=O)N([C@@H](C)CO)C[C@H](C)[C@@H](CN(C)S(=O)(=O)c1cn(C)cn1)O2`: the growth inhibition call was “inactive”.

For `COc1cccc(NC(=O)N[C@H]2C=C[C@@H](CC(=O)N3CCN(C)CC3)O[C@@H]2CO)c1`, the growth inhibition call is “inactive”.

`O=C(Nc1ccc([N+](=O)[O-])cc1Cl)c1cc(Cl)ccc1O`: the growth inhibition call was “inactive”.

With `Nc1nc(/C(=C/CC(=O)O)C(=O)N[C@@H]2C(=O)N3C(C(=O)O)=CCS[C@H]23)cs1`, the growth inhibition call was “inactive”.

For the molecule `C[C@H](CO)N1C[C@H](C)[C@@H](CN(C)Cc2ccccc2C(F)(F)F)OCc2ccccc2-c2ccccc2C1=O`, the growth inhibition call was “active”.

On to `CNC1C(OC2OC(CO)C(N)C(O)C2O)OC2CC(N)C(OC3C(N)CC(N)C(O)C3O)OC2C1O.O=S(=O)(O)O` (stereo not given), for which the growth inhibition call is “active”.

`CN1CCN(C(=O)C[C@@H]2CC[C@H]3[C@@H](COC[C@H](O)CN3C(=O)Nc3cc(Cl)cc(Cl)c3)O2)CC1`: the growth inhibition call was “inactive”.

Turning to `COc1cc(C)c(C=CC=CC=CC=CC(=O)O)c(C)c1C`, the growth inhibition call is “inactive”.

`COc1cccc(S(=O)(=O)Nc2ccc3c(c2)[C@@H]2C[C@@H](CC(=O)NC4CCCCC4)O[C@@H](CO)[C@@H]2O3)c1`: the growth inhibition call is “inactive”.

For the molecule `COCCOC(=O)N1C(=O)[C@@]2(c3cc(C#CCC(C(=O)OC)C(=O)OC)ccc31)[C@H](C(=O)N1CCCCCCC1)[C@H]1C(=O)O[C@H](c3ccccc3)[C@H](c3ccccc3)N1[C@@H]2c1ccc(OCCO)cc1`, the growth inhibition call was “inactive”.

Take `C[C@@H]1CN([C@@H](C)CO)C(=O)c2cc(NS(=O)(=O)c3ccc(Cl)cc3)ccc2O[C@@H](C)CCCCO[C@@H]1CN(C)Cc1ccccc1`: the growth inhibition call is “inactive”.

`C[C@H](CO)N1C[C@H](C)[C@H](CN(C)C(=O)CCC(F)(F)F)OCCCC[C@H](C)Oc2ccc(NC(=O)Nc3ccccc3)cc2C1=O`: the growth inhibition call was “inactive”.

As for `Cc1ccc(S(=O)(=O)Nc2cccc3c2O[C@@H](CN(C)CC2CC2)[C@@H](C)CN([C@H](C)CO)C3=O)cc1`, the growth inhibition call is “inactive”.

For the molecule `O=C(O)[C@H]1/C(=C/CO)O[C@@H]2CC(=O)N21`, the growth inhibition call is “inactive”.

Take `CCCCCOc1ccc([C@H]2C(C(=O)c3ccc4c(c3)OCCO4)=C(O)C(=O)N2Cc2ccco2)cc1`: the growth inhibition call was “inactive”.

Regarding `COc1cccc(-c2cn(CC[C@H]3CC[C@H](NC(=O)CN(C)C)[C@@H](CO)O3)nn2)c1`, the growth inhibition call was “inactive”.

Take `CN(C)CCN(Cc1ccccc1)c1ccccn1.O=C(O)CC(O)(CC(=O)O)C(=O)O`: the growth inhibition call was “inactive”.

On to `CC1(C)S[C@H]2[C@@H](NC(=O)[C@@H](N)c3ccccc3)C(=O)N2[C@@H]1C(=O)O`, for which the growth inhibition call was “inactive”.

Regarding `C[C@@H]1CCCCO[C@H](CN(C)S(=O)(=O)c2ccccc2)[C@@H](C)CN([C@@H](C)CO)C(=O)c2cc(NC(=O)Nc3ccccc3)ccc2O1`, the growth inhibition call was “inactive”.

With `CCOC(=O)c1cc2c(c(-c3cccc(Br)c3)n1)[C@@H](CCO[Si](C)(C)C(C)(C)C)N(S(=O)(=O)C(C)(C)C)C2`, the growth inhibition call is “inactive”.

With `COc1ccc(S(=O)(=O)Nc2ccc3c(c2)C(=O)N([C@H](C)CO)C[C@@H](C)[C@H](CN(C)Cc2ccc(Cl)c(Cl)c2)OCCCC[C@H](C)O3)cc1`, the growth inhibition call was “inactive”.

Take `O=C(C[C@H]1CC[C@H]2[C@@H](COC[C@H](O)CN2C(=O)Nc2ccc(Cl)c(Cl)c2)O1)NCc1ccc(Cl)c(Cl)c1`: the growth inhibition call was “inactive”.

With `C[N+]1(C)C[C@H](O)[C@H](C(=O)O)C1`, the growth inhibition call is “inactive”.

For `C#CCN([C@H](/C=C/C1CC1)[C@@H](O)Cc1ccccc1)[C@@H](Cc1ccc(-n2cc(C(=O)NO)nn2)cc1)C(=O)OC`, the growth inhibition call is “inactive”.

For the molecule `CN(C)C(=O)C[C@H]1C=C[C@@H](NC(=O)C2CC2)[C@H](CO)O1`, the growth inhibition call is “inactive”.

As for `C[C@H](CO)N1C[C@H](C)[C@H](CN(C)S(=O)(=O)c2cn(C)cn2)Oc2c(NS(=O)(=O)c3ccc(F)cc3)cccc2C1=O`, the growth inhibition call is “inactive”.

In the case of `O=C(NO)c1cn(-c2ccc(C[C@H]3C(=O)O[C@@H](Cc4ccccc4)[C@H]4C=C(/C=C/C5CC5)CN43)cc2)nn1`, the growth inhibition call was “inactive”.

As to `CO[C@@]12[C@@H]3N[C@@H]3CN1C1=C(C(=O)C(N)=C(C)C1=O)[C@@H]2COC(N)=O`, the growth inhibition call was “active”.

Take `O=C(C[C@@H]1CC[C@@H]2[C@H](COC[C@@H](O)CN2C(=O)Nc2ccc(Cl)cc2)O1)NCCc1ccncc1`: the growth inhibition call was “inactive”.

For `Cc1ccc(S(=O)(=O)N(C)C[C@@H]2Oc3ccc(NC(=O)NC(C)C)cc3CC(=O)N([C@H](C)CO)C[C@@H]2C)cc1`, the growth inhibition call is “inactive”.

For `COCCOC(=O)N1C(=O)[C@@]2(c3cc(C#Cc4ccc(OC)cc4)ccc31)[C@H](C(=O)N1CCc3cc(OC)c(OC)cc3C1)[C@H]1C(=O)O[C@H](c3ccccc3)[C@H](c3ccccc3)N1[C@@H]2c1ccc(O)cc1`, the growth inhibition call was “inactive”.

Turning to `O=C(C[C@H]1CC[C@H]2[C@@H](COC[C@H](O)CN2C(=O)Nc2cc(Cl)cc(Cl)c2)O1)N1CCOCC1`, the growth inhibition call is “inactive”.

For the molecule `C[C@H](CO)N1C[C@H](C)[C@H](CN(C)C(=O)Nc2ccc3c(c2)OCO3)Oc2c(NC(=O)Nc3ccc(C(F)(F)F)cc3)cccc2C1=O`, the growth inhibition call is “active”.

Regarding `CCCN1C[C@H](C)[C@@H](O)[C@](C)(O)[C@@H](CC)OC(=O)[C@H](C)[C@@H](O[C@H]2C[C@@](C)(OC)[C@@H](O)[C@H](C)O2)[C@H](C)[C@@H](O[C@@H]2O[C@H](C)C[C@H](N(C)C)[C@H]2O)[C@](C)(O)C[C@H]1C`, the growth inhibition call was “active”.

As to `CCN(CC)c1ccc(N2CC=C[C@@]34O[C@@H]5C=CCCOC(=O)[C@@H]5[C@H]3C(=O)N([C@@H](C)CO)[C@@H]4C2=O)cc1`, the growth inhibition call is “inactive”.

In the case of `C[C@H](CO)N1C[C@H](C)[C@@H](CN(C)C(=O)CN(C)C)Oc2cc(C#Cc3ccccc3)ccc2S1(=O)=O`, the growth inhibition call is “inactive”.

As to `C[C@@H]1CCCCO[C@@H](CN(C)Cc2ccc(C(=O)O)cc2)[C@H](C)CN([C@H](C)CO)C(=O)c2cc(NC(=O)Nc3ccc(F)cc3)ccc2O1`, the growth inhibition call is “inactive”.

For the molecule `CO[C@@]12[C@H](COC(N)=O)C3=C(C(=O)C(C)=C(N)C3=O)N1C[C@@H]1N[C@@H]12`, the growth inhibition call is “inactive”.

As to `N#C/C(=C\c1ccc(C(F)(F)F)cc1)c1c[nH]c2ccccc12`, the growth inhibition call was “inactive”.

Take `O=C(C[C@@H]1CC[C@@H]2[C@H](COC[C@@H](O)CN2C(=O)c2ccncc2)O1)NCc1ccc(-c2ccccc2)cc1`: the growth inhibition call was “inactive”.

In the case of `C[C@H]1CCCCO[C@H](CN(C)S(=O)(=O)c2ccc(F)cc2)[C@@H](C)CN([C@@H](C)CO)C(=O)c2cc(NS(C)(=O)=O)ccc2O1`, the growth inhibition call was “inactive”.

Turning to `CN([NH2+][O-])c1ccc(O)c(O)c1`, the growth inhibition call was “inactive”.

For `C[C@H]1CN([C@@H](C)CO)C(=O)c2cc(NC(=O)CCCN(C)C)ccc2O[C@@H]1CN(C)C(=O)Nc1ccc(F)cc1`, the growth inhibition call is “inactive”.

Take `CO[C@H](CN(C)S(=O)(=O)c1cn(C)cn1)[C@H](C)CN(C(=O)Nc1ccc(C(F)(F)F)cc1)[C@H](C)CO`: the growth inhibition call is “active”.

Turning to `CN1CCN(C(=O)C[C@H]2CC[C@H]3[C@@H](COc4ccc(NC(=O)c5cscn5)cc4C(=O)N3C)O2)CC1`, the growth inhibition call was “inactive”.

Consider `O=C(N[C@@H](c1ccccc1)c1ccc2ccccc2n1)C1CCN(CCOc2ccc(Cl)cc2)CC1`, for which the growth inhibition call was “active”.

Regarding `CO[C@@H]1[C@@H](O[C@@H]2O[C@H](C)[C@@H](O[C@H]3C[C@@](C)(O)[C@@H](O)[C@H](C)O3)[C@H](N(C)C)[C@H]2O)[C@@H](CC=O)C[C@@H](C)[C@@H](O[C@H]2CC[C@H](N(C)C)[C@@H](C)O2)/C=C/C=C/C[C@@H](C)OC(=O)C[C@H]1O`, the growth inhibition call is “active”.

As to `C[C@@H]1CCCCO[C@@H](CN(C)S(=O)(=O)c2ccccc2)[C@@H](C)CN([C@H](C)CO)C(=O)c2cc(NS(=O)(=O)c3ccc(Cl)cc3)ccc2O1`, the growth inhibition call is “inactive”.

For `CNC1C(O)C(OC2C(N)CC(N)C(OC3OC(CN)=CCC3N)C2O)OCC1(C)O.O=S(=O)(O)O` (stereo not given), the growth inhibition call is “active”.

With `NCC1OC(OC2C(N)CC(N)C(OC3OC(CO)C(O)C(N)C3O)C2O)C(O)C(O)C1O.O=S(=O)(O)O` (stereo not given), the growth inhibition call is “inactive”.

For the molecule `C[C@@H]1CN([C@@H](C)CO)C(=O)c2c(c3ccccc3n2C)-c2ccccc2CO[C@H]1CN(C)Cc1ccc(C(=O)O)cc1`, the growth inhibition call is “inactive”.

With `NCC1OC(OC2C(CO)OC(OC3C(O)C(N)CC(N)C3OC3OC(CN)C(O)C(O)C3N)C2O)C(N)C(O)C1O.O=S(=O)(O)O.O=S(=O)(O)O.O=S(=O)(O)O` (stereo not given), the growth inhibition call was “inactive”.

For the molecule `C[C@@H]1CN([C@@H](C)CO)C(=O)c2cc(NC(=O)Nc3ccc(F)cc3)ccc2O[C@@H](C)CCCCO[C@@H]1CN(C)C(=O)NC1CCCCC1`, the growth inhibition call was “inactive”.

Consider `CC(C)[C@@H](N)c1nc2c([nH]1)CCCC2`, for which the growth inhibition call is “inactive”.

As to `COc1ccc(S(=O)(=O)N(C)C[C@@H]2Oc3ccc(NC(=O)Nc4cccc5ccccc45)cc3C(=O)N([C@@H](C)CO)C[C@@H]2C)cc1`, the growth inhibition call was “inactive”.

`C[C@H](CO)N1C[C@H](C)[C@H](CN(C)C(=O)Cc2ccccc2)OCCCC[C@H](C)Oc2ccc(NS(=O)(=O)c3ccc(F)cc3)cc2C1=O`: the growth inhibition call is “inactive”.

Consider `CO[C@H](CN(C)C(=O)C1CCOCC1)[C@H](C)CN(C(=O)Nc1ccc(C(F)(F)F)cc1)[C@H](C)CO`, for which the growth inhibition call is “active”.
